Data from PubChem BioAssay (Tox21).
Unmarked numbers belong to inactive results. Inconclusive results are not listed. A call without a number means that no potency is given here. Calls of active or inactive are those of the source. Unless noted, calls follow the shape of the dose curve; as a rule, active = well fitted curve in the direction sought with a large enough effect in the repeat runs; inconclusive = weak or mixed curves; inactive = no such curve, though single readings can be large; an effect the other way counts as inactive or inconclusive.

What was measured:
[1] = qHTS assay for small molecules that induce genotoxicity in human embryonic kidney cells expressing luciferase-tagged ATAD5 (AID 651632); also: nearly all actives have a fitted effect of over 15% in size
Outline: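 Reporter cells (HEK293T) express luciferase-tagged ATAD5, a protein that accumulates after DNA damage. Treat 16 hr at 37C/5% CO2, add Amplite, wait 30 min at RT, and read luminescence.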

[2] = qHTS assay for small molecule agonists of the p53 signaling pathway - cell viability (AID 651633; calls by dose curve;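 also: p53RE-bla HCT reporter cells with a stable beta-lactamase p53 reporter; series mostly up to about 83 µM; nearly all actives have a fitted effect of over 30% in size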)
Outline: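 p53RE-bla cells, seeded at 4,000 per well and rested 5 h at 37 C/5% CO2, received compounds in DMSO for 16 h at 37 C. CellTiter-Glo was then added, and luminescence was read after 30 min at room temperature to gauge cytotoxicity.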

[3] = qHTS assay for small molecules that induce genotoxicity in human embryonic kidney cells expressing luciferase-tagged ATAD5 - cell viability (AID 651634; calls by dose curve; also: nearly all actives have a fitted effect of over 25% in size)
Outline: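 Seeding of 2,000 HEK293T ATAD5-luciferase cells per well preceded pin-tool compound transfer. Plates sat 15.5 hr at 37C under 5% CO2, then fluorescence was read after 30 min with CellTiter-Fluor.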

[4] = qHTS assay for small molecule disruptors of the mitochondrial membrane potential - cell viability (AID 720634; calls by dose curve;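 also: human HepG2 liver cancer cells; series mostly up to about 83 µM; nearly all actives have a fitted effect of over 20% in size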)
Outline: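 Measuring cytotoxicity alongside mitochondrial potential, the screen quantified ATP by luminescence in HepG2 cells after 1 hr compound incubation and a 30 min room-temperature CellTiter-Glo step.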

[5] = qHTS assay to test for compound auto fluorescence at 590 nm (red) in HepG2 cells (AID 720674)
Outline: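 Intrinsic compound fluorescence in the red window (Ex/Em 540/590 nm) is measured in attached HepG2 cells exposed for 1 hr, DMSO vehicle as baseline, benchmarked to Rose Bengal sodium.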

[6] = qHTS assay to test for compound auto fluorescence at 535 nm (green) in HepG2 cells (AID 720675)
[7] = qHTS assay to test for compound auto fluorescence at 460 nm (blue) in HEK293 cells (AID 720678)
Outline: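 Blue read-out at excitation 405 nm and emission 460 nm follows overnight compound exposure of HEK293 cells at 37C in 5% CO2. Activity is given as auto fluorescence equivalency to triamterene.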

[8] = qHTS assay to test for compound auto fluorescence at 590 nm (red) in HEK293 cells (AID 720679)
Outline: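 Red channel, Ex/Em 540/590nm; signal expressed as equivalency to Rose Bengal sodium. HEK293, 2,000 cells/well, 10% dialyzed FBS; 23 nL compound pinned after 4-5 hr attachment; overnight 37C/5% CO2 before reading.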

[9] = qHTS assay to test for compound auto fluorescence at 535 nm (green) in HEK293 cells (AID 720680)
[10] = qHTS assay to test for compound auto fluorescence at 460 nm (blue) in HEK293 cell free culture (AID 720681)
Outline: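 Test compounds were pinned into cell-free culture medium (DMEM with 10% FBS) and fluorescence was read directly at Ex/Em 405/460 nm. Signals were expressed as fluorescence equivalents of triamterene, with DMSO vehicle as control.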

[11] = qHTS assay to test for compound auto fluorescence at 535 nm (green) in HEK293 cell free culture (AID 720682)
Outline: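 Steps: dispense DMEM/10% FBS into empty wells; pin in compound or DMSO; measure fluorescence at 485/535 nm. Values are fluorescein equivalents.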

[12] = qHTS assay to test for compound auto fluorescence at 590 nm (red) in HEK293 cell free culture (AID 720683)
Outline: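 Tox21 10K library compounds were pinned into cell-free DMEM with 10% FBS and fluorescence was read at excitation 540 nm. Activity is expressed as Rose Bengal sodium equivalency.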

[13] = qHTS assay to test for compound auto fluorescence at 590 nm (red) in HepG2 cell free culture (AID 720684)
Outline: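 Measured in medium alone (MEM containing 10% FBS) following pintool addition of compound; emission at 590 nm with 540 nm excitation, referenced to Rose Bengal sodium.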

[14] = qHTS assay to test for compound auto fluorescence at 460 nm (blue) in HepG2 cell free culture (AID 720685)
Outline: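 Compound (23 nL) or DMSO pinned into cell-free MEM with 10% FBS; blue fluorescence read at 405/460 nm excitation/emission, expressed as auto-fluorescence equivalency to triamterene.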

[15] = qHTS assay to test for compound auto fluorescence at 535 nm (green) in HepG2 cell free culture (AID 720686)
[16] = qHTS assay to test for compound auto fluorescence at 460 nm (blue) in HepG2 cells (AID 720687)
Outline: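 Cells (2,000/well in MEM with 10% FBS) attached overnight at 37 C, then were exposed to compound or DMSO for 1 hr at 37 C, 5% CO2. Fluorescence read at Ex/Em 405/460 nm, expressed as triamterene-equivalent signal.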

[17] = biological target: Glucocorticoid receptor (Homo sapiens) (UniProt P04150); experiment: qHTS assay to identify small molecule agonists of the glucocorticoid receptor (GR) signaling pathway (AID 720691; active = well fitted activation curve with a large enough effect in the signal ratio in the repeat runs, not every such curve was filed as active; the % refers to the signal ratio; also: potency is read from the fitted curve at half-maximal effect)
Outline: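 Reporter read-out: fluorescence intensity following 2 h room-temperature LiveBLAzer B/G FRET substrate loading. Prior step: GR-bla HeLa cells held 4 h, then treated 18 h at 37 C.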

[18] = biological target: Glucocorticoid receptor (Homo sapiens) (UniProt P04150); experiment: qHTS assay to identify small molecule antagonists of the glucocorticoid receptor (GR) signaling pathway (AID 720692; active = well fitted inhibition curve with a large enough effect in the signal ratio in the repeat runs, not every such curve was filed as active; the % refers to the signal ratio; also: potency is read from the fitted curve at half-maximal effect)
Outline: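 Dexamethasone (5 nM final) stimulated a stably integrated GRE-beta-lactamase reporter in HeLa cells during 18 h co-incubation with compounds; signal was quantified as fluorescence intensity of B/G FRET substrate after 2 h.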

Chain of Glucocorticoid receptor (Homo sapiens) (P04150 whole entry, looked up): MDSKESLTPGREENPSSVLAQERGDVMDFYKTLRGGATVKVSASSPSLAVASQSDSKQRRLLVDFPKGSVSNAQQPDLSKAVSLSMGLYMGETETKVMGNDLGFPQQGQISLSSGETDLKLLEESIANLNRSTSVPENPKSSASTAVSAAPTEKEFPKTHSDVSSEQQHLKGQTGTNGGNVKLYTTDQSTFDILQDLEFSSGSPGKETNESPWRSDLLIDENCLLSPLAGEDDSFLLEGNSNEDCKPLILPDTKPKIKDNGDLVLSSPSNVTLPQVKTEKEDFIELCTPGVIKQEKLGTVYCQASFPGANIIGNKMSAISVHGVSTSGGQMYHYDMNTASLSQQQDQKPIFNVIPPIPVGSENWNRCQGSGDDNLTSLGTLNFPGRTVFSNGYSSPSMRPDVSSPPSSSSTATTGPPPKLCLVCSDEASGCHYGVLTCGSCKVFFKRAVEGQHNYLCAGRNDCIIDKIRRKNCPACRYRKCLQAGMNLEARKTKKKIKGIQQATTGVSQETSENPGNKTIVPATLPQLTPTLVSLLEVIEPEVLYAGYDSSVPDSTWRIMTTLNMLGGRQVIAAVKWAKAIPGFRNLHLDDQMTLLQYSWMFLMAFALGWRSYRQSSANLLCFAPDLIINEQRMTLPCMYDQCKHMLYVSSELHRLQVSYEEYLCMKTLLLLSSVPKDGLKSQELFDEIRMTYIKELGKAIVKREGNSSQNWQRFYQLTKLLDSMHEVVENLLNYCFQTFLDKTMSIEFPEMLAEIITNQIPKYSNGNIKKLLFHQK

## COC(Cc1ccccc1)OC
[1]
  Potency: inactive
[2]
  Potency: inactive
[3]
  Potency: inactive
[4]
  Potency: inactive
[5]
  outcome: inactive
[6]
  outcome: inactive
[7]
  Potency: inactive
[8]
  outcome: inactive
[9]
  outcome: inactive
[10]
  Potency: inactive
[11]
  outcome: inactive
[12]
  outcome: inactive
[13]
  outcome: inactive
[14]
  Potency: inactive
[15]
  outcome: inactive
[16]
  Potency: inactive
[17]
  Potency: inactive
[18]
  Potency: inactive

## O=C1CCCCCO1
[1]
  Potency: inactive
[2]
  Potency: inactive
[3]
  Potency: inactive
[6]
  outcome: inactive
[7]
  Potency: inactive
[8]
  outcome: inactive
[9]
  outcome: inactive
[10]
  Potency: inactive
[11]
  outcome: inactive
[12]
  outcome: inactive
[13]
  outcome: inactive
[14]
  Potency: inactive
[16]
  Potency: inactive

## CC(C)(C)c1cc(CO)cc(C(C)(C)C)c1O
[1]
  Potency: inactive
[2]
  Potency: inactive
[3]
  Potency: inactive
[4]
  Potency: inactive
[5]
  outcome: inactive
[6]
  outcome: inactive
[7]
  Potency: inactive
[8]
  outcome: inactive
[9]
  outcome: inactive
[10]
  Potency: inactive
[12]
  outcome: inactive
[13]
  outcome: inactive
[14]
  Potency: inactive
[16]
  Potency: inactive
[17]
  Potency: inactive
[18]
  Potency: 44.5 µM (active)

## c1ccc(OCc2ccc(CCCN3CCOCC3)cc2)cc1
[1]
  Potency: inactive
[2]
  Potency: inactive
[4]
  Potency: inactive
[5]
  outcome: inactive
[6]
  outcome: inactive
[7]
  Potency: inactive
[8]
  outcome: inactive
[9]
  outcome: inactive
[10]
  Potency: inactive
[11]
  outcome: inactive
[12]
  outcome: inactive
[13]
  outcome: inactive
[14]
  Potency: inactive
[15]
  outcome: inactive
[16]
  Potency: inactive
[17]
  Potency: inactive
[18]
  Potency: inactive

## CC(C(=O)O)c1ccc(-c2ccccc2)c(F)c1 (stereo not given)
[1]
  Potency: inactive
[2]
  Potency: inactive
[3]
  Potency: inactive
[4]
  Potency: inactive
[5]
  outcome: inactive
[6]
  outcome: inactive
[7]
  Potency: inactive
[8]
  outcome: inactive
[9]
  outcome: inactive
[10]
  Potency: inactive
[12]
  outcome: inactive
[13]
  outcome: inactive
[14]
  Potency: inactive
[15]
  outcome: inactive
[16]
  Potency: inactive
[17]
  Potency: inactive
[18]
  Potency: inactive

## O=C(CCN1CCN2CCCC2C1)N1c2ccccc2Sc2ccc(Cl)cc21 (stereo not given)
[1]
  Potency: inactive
[2]
  Potency: inactive
[3]
  Potency: inactive
[4]
  Potency: inactive
[5]
  outcome: inactive
[6]
  outcome: inactive
[7]
  Potency: inactive
[8]
  outcome: inactive
[9]
  outcome: inactive
[10]
  Potency: inactive
[11]
  outcome: inactive
[12]
  outcome: inactive
[13]
  outcome: inactive
[14]
  Potency: inactive
[15]
  outcome: inactive
[16]
  Potency: inactive
[17]
  Potency: inactive
[18]
  Potency: inactive

## CCCCc1cc2ccccc2c(OCCN(C)C)n1
[1]
  Potency: inactive
[2]
  Potency: inactive
[4]
  Potency: inactive
[5]
  fluorescence, relative to Rose Bengal: 0.0286% [at 18.6 µM]
[6]
  fluorescence, % of fluorescein control: 0.0129% [at 18.6 µM]
[7]
  fluorescence, % of triamterene: 0.0451% [at 18.6 µM]
[8]
  fluorescence, % of fluorescent control: -0.0036% [at 18.6 µM]
[9]
  fluorescence, % of fluorescein: -0.0691% [at 18.6 µM]
[10]
  fluorescence, % of fluorescent control: -0.0502% [at 18.6 µM]
[11]
  activity change: -0.13% [at 18.6 µM]
[12]
  fluorescence, % of fluorescent control: 0.0019% [at 18.6 µM]
[13]
  fluorescence, % of Rose Bengal: 0.586% [at 18.6 µM]
[14]
  fluorescence, % of fluorescent control: -0.0015% [at 18.6 µM]
[15]
  fluorescence, % of fluorescein control: 0.0394% [at 18.6 µM]
[16]
  fluorescence, % of fluorescent control: -0.0043% [at 18.6 µM]
[17]
  Potency: 1.02 µM (active)
